Assay results taken from PubChem BioAssay AID371 (SRMLSC, 2006).
Among all 3,300 compounds or so, about 280 (8.5%) were called active. This is one part of a sample in which actives are shown more often than they occur. Values without a mark were called inactive.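 How the source made its calls: active means mean growth inhibition over the two runs of 50% or more; inactive means mean growth inhibition under 50%.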

Assay: A549 NSCLC cell proliferation inhibitors – ATP luminescence, human non-small cell lung line, primary screen (AID 371);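 further: compound exposure lasted 72 h before the ATP read; 0% = untreated cell signal and 100% = no luminescence left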
Conditions: at 10 µM, active compounds read high

Row | Structure (SMILES) | growth inhibition
1 | N#Cc1nc(COc2ccccc2F)oc1NCCCn1ccnc1 | 5.01%
2 | Fc1ccc2[nH]c3c(N4CCN(C5CCCCC5)CC4)ncnc3c2c1 | 86% (active)
3 | Cn1c(=O)c2c(nc(Oc3ccc4c(c3)OCO4)n2Cc2ccc(F)cc2)n(C)c1=O | 17.7%
4 | COc1cccc(N2CCN(C(=O)c3ccc(=O)oc3)CC2C)c1 (stereo unspecified) | -1.33%
5 | O=C(O)CC(NCc1ccco1)C(=O)OCC1CCCO1 (stereo unspecified) | 0.9%
6 | Nc1cccc(C(=O)O)c1 | 4.57%
7 | CCc1c(C(=O)O)[nH]c2ccc(Br)cc12 | 6.3%
8 | CCOc1cccc(-c2nnc3sc(C4CCCCC4)nn23)c1 | 79% (active)
9 | C[C@]12CC[C@@H]3c4ccc(O[C@@H]5O[C@H](C(=O)O)[C@@H](O)[C@H](O)[C@H]5O)cc4CC[C@H]3[C@@H]1C[C@@H](O)[C@@H]2O | -8.48%
10 | N#Cc1c(N2CCCCC2)nc(N2CCCCC2)c2c1CCN(Cc1ccccc1)C2 | 19.3%
11 | CC1(C)Cc2c(C#N)c(N3CCN(C(=O)c4ccco4)CC3)nc(-c3ccco3)c2CS1 | 50.1% (active)
12 | COc1ccc2c(C)nc(Nc3nc(C)cc(C)n3)nc2c1 | 2.87%
13 | CC(C)OC(=O)[C@H]1[C@H](c2ccc(Cl)cc2)[C@@](C#N)(C(N)=O)[C@@H]2C=CC(C(N)=O)=CN21 | 6.9%
14 | CCOC(=O)c1ccc(CSc2ncn[nH]2)o1 | -2.33%
15 | CC(C)OC(=O)C(C#N)c1nc2ccccc2nc1N1CCCC1 (stereo unspecified) | 18.3%
16 | CCOC(=O)c1cc2c(=O)n3ccccc3nc2n(Cc2ccccc2Cl)c1=N | 52.6% (active)
17 | Cc1nnc(N2CCOCC2)c2ccccc12 | -0.2%
18 | CCSC(SCC)[C@H](O)[C@@H](O)[C@H](O)[C@H](O)CO | -2.15%
19 | Cn1c(=O)c2c(nc(NCc3ccco3)n2Cc2ccccc2Cl)n(C)c1=O | 2.6%
20 | COc1ccc(C(=O)N2CCCC(c3ccccc3)C2)cc1 (stereo unspecified) | 19%
21 | COC(=O)c1ccn(C(=O)c2ccc(Cl)cc2)n1 | 3.19%
22 | CCCCSc1nc(O)c(C2OC(=O)c3c2ccc(OC)c3OC)c(=O)n1C (stereo unspecified) | 4.34%
23 | CCOC(=O)C1CCN(c2nc3ccccc3nc2C(C#N)C(=O)OCCOC)CC1 (stereo unspecified) | 13.4%
24 | O=C(Nc1ncccc1Cl)c1cccc(F)c1 | 7.47%
25 | Fc1ccccc1-c1nc(N2CCCCC2)c2ccccc2n1 | 47.5%
26 | CC(=O)N=C(N)Sc1nc2ccccc2[nH]1 | 6.73%

Row | Structure (SMILES) | growth inhibition
27 | COc1cccc(-c2nc(N3CCCCC3C)c3ccccc3n2)c1O (stereo unspecified) | 61.7% (active)
28 | CCCSc1nc(O)c(C2OC(=O)c3c2ccc(OC)c3OC)c(=O)n1C (stereo unspecified) | 3.43%
29 | Cn1c(NCCN2CCCCC2)cc(=O)n(C)c1=O | -1.36%
30 | COc1ccc(-c2nnc3sc(-c4c(OC)cccc4OC)nn23)cc1 | 16.6%
31 | CCSc1nc(N)c(C#N)c(-c2ccccc2Cl)c1C#N | 3.11%
32 | CCCc1nnc(NC(=O)Nc2ccccc2OC)s1 | 17.3%
33 | Cn1c[n+](C)cc1/C=N/O | -3.08%
34 | CCc1cccc(CC)c1N(COC)C(=O)Cn1nnc2ccccc21 | -7.86%
35 | N/C(=N\S(=O)(=O)c1ccc(Cl)s1)c1ccccc1 | 13.5%
36 | O=C(Cc1cscn1)c1ccc(O)cc1O | 2.87%
37 | CN(C)CC(O)COc1cccc(OCC(O)CN(C)C)c1 (stereo unspecified) | 2.88%
38 | c1ccc(CSc2nnc(SCc3ccccn3)s2)nc1 | -7.61%
39 | C=C1C2(C(=O)Nc3nccs3)CCC(C2)C1(C)C (stereo unspecified) | 5.39%
40 | COC(=O)C(NC(=O)c1ccccc1)(Nc1nc(C)cs1)C(F)(F)F (stereo unspecified) | 4.51%
41 | COCCCn1cnc2c(c1=O)c1nc3ccccc3nc1n2CCc1ccccc1 | 26.2%
42 | Nc1[nH]nc2nc(NCc3ccccc3)c3c(c12)CCN(Cc1ccccc1)C3 | 24.5%
43 | Cc1ccsc1C1NC(=O)c2c(sc3c2CCCC3)N1 (stereo unspecified) | 45.3%
44 | N#Cc1nc(-c2cccs2)oc1NCc1ccc2c(c1)OCO2 | 51.8% (active)
45 | COc1ccc(/C(O)=C2/C(=O)C(=O)N(CCCN(C)C)C2c2ccc(C)o2)cc1Cl (stereo unspecified) | 1.2%
46 | CCOC(=O)N1CCN(C2OC(=O)c3ccccc32)CC1 (stereo unspecified) | -1.65%
47 | CCOC(=O)c1ccc(N2CC(O)=C(c3nc4ccccc4c(=O)[nH]3)C2=N)cc1 | 2.08%
48 | CCN(CC)C(=O)c1ccc(O)c(OC)c1 | -6.2%
49 | CCOC(=O)C(C)Oc1nc(Oc2ccccc2)nc(N(C)C)n1 (stereo unspecified) | 6.36%
50 | CCCc1nc(NC2CCCCC2)c(C#N)c2c1COC(C)(C)C2 | 51.4% (active)
51 | CC(=O)N1CCN(c2nc(CC(C)C)c3c(c2C#N)CCC3)CC1 | 22.1%
52 | O=C1c2ccccc2C(=O)C1c1ccc2ccccc2n1 | 74.9% (active)

Row | Structure (SMILES) | growth inhibition
53 | CN(Cc1ccccc1)Cc1c[nH]c2ccccc12 | 5.38%
54 | c1ccc(CN2CCN(c3nc(-c4ccccn4)nc4ccccc34)CC2)cc1 | 60% (active)
55 | Cc1coc2c(O)cc3c(c12)OC1(N2CCCCC2)C(=O)NCCCC31 (stereo unspecified) | 91.4% (active)
56 | COc1ccccc1C(=O)NC(=Nc1nc2ccccc2o1)NC(=O)c1ccccc1OC | 67.3% (active)
57 | CC(=Nc1cccc(O)c1)c1sc2ccccc2c1O | 71.6% (active)
58 | Oc1ccccc1-c1nc(NCCN2CCOCC2)c2ccccc2n1 | 88.2% (active)
59 | COC(=O)CCc1c(C)[nH]c(C(=O)OCc2ccccc2)c1C | 3.52%
60 | C=C(C)CN(CC)CCC(=O)Nc1ccc(OC)cc1OC | 4.6%
61 | COc1cc(C2C(C#N)=C(N)Oc3cc(C)n(CCN4CCOCC4)c(=O)c32)cc(OC)c1OC (stereo unspecified) | 3.04%
62 | Cn1c(=O)c2c(nc(NCc3ccco3)n2CCc2ccccc2)n(C)c1=O | 34.5%
63 | Cn1c(=O)oc2cc(C(=O)c3ccccc3)ccc21 | 13.3%
64 | CCN1CCCC1Cn1cnc2c([nH]c3ccc(C)cc32)c1=O (stereo unspecified) | 6.64%
65 | CCN(CC)CCCN1C(=O)C(O)=C(C(=O)c2ccc(C)o2)C1c1ccc(C)o1 (stereo unspecified) | 5.46%
66 | Oc1c(C=NCc2ccncc2)sc2ccccc12 | 3.71%
67 | COC(=O)CNc1nc(-c2cccnc2)nc2ccccc12 | 6.85%
68 | COc1cccc(C2=CC(c3ccc(N(C)C)cc3)n3nnnc3N2)c1 (stereo unspecified) | 58.6% (active)
69 | COc1cc2nc(N3CCN(C(=O)C4CCCO4)CC3)nc(N)c2cc1OC (stereo unspecified) | 15.4%
70 | CCOC(=O)c1cc2c(=O)n3cccc(C)c3nc2n(Cc2cccnc2)c1=N | 1.61%
71 | Cn1c2ccccc2c2nn(-c3ccccc3)c(=O)cc21 | 12.4%
72 | Cn1c(N2CCN(c3ccccn3)CC2)nc2c1c(=O)n(Cc1ccc(Cl)cc1)c(=O)n2C | 50.6% (active)
73 | CCc1nc(N)nc(N)c1-c1ccc(Cl)cc1 | 79.6% (active)
74 | Cn1c(=O)cc(NCc2ccccc2)[nH]c1=O | 8.28%
75 | Cc1ccc2[nH]c3c(N4CCN(Cc5ccc6c(c5)OCO6)CC4)ncnc3c2c1 | 83.9% (active)
76 | Cc1ccc(-n2c(SCC(=O)NCc3ccco3)nc3nc4c(cc3c2=O)COC(C)(C)C4)cc1 | 7.55%
77 | COCCNc1nc2c(c(=O)n(C)c(=O)n2C)n1Cc1cccc(C(F)(F)F)c1 | 36.4%
78 | CCOC(=O)c1c(CN2CCCCC2)oc2ccc(OC)cc12 | 5.15%

Row | Structure (SMILES) | growth inhibition
79 | CCn1cc(C(=O)NCC2CCCO2)c(=O)c2cc(F)c(N3CCN(C)CC3)cc21 (stereo unspecified) | -0.9%
80 | CC(COc1ccccc1)NC(C)C(O)c1ccc(O)cc1 (stereo unspecified) | 4.38%
81 | C=CCOC(=O)C(C#N)c1nc2ccccc2nc1N1CCC(C(=O)OCC)CC1 (stereo unspecified) | 45.6%
82 | O=c1c2ccccc2ncn1Cc1ccco1 | 1.72%
83 | Cn1ccnc1SCCC#N | -0.21%
84 | C=C(C)CN1CCN(c2c(CCC#N)c(C)c(C#N)c3nc4ccccc4n23)CC1 | 25.9%
85 | CC(NC(=O)c1ccc(=O)oc1)c1ccccc1 (stereo unspecified) | 3.88%
86 | CCOc1cccc(-c2nnc3sc(-c4cc(OC)c(OC)c(OC)c4)nn23)c1 | 53.3% (active)
87 | CCN(CC)C(=O)CSC1=C(C#N)C(c2ccco2)C(C(=O)OCCOC)=C(C)N1 (stereo unspecified) | 1.8%
88 | CCOC(=O)c1[nH]c2ccc(F)cc2c1NC(=O)CCN1CCSCC1 | 0.98%
89 | Cc1cc(C)n(-c2c(F)c(F)c(CN3CCCCC3)c(F)c2F)n1 | 9.57%
90 | CCN(CC)CCN1C(=O)c2ccccc2NC1c1cc(OC)c(OC)c(OC)c1 (stereo unspecified) | 0.59%
91 | O/N=C/c1ccc(OCC(O)COc2ccc(/C=N/O)cc2)cc1 | -5.19%
92 | Cc1cc(=O)oc(C)c1C(=O)NCC(C)C | -13.9%
93 | CN(C)CC(O)COc1ccc(-c2ccc(C#N)cc2)cc1 (stereo unspecified) | 64.2% (active)
94 | Cc1nc2sc(C)c(C)c2c(=O)o1 | 3.93%
95 | CC(NCCc1ccc(O)cc1)C(O)c1ccc(O)cc1 (stereo unspecified) | 1.42%
96 | CCN(CC)CCN1C(=O)C(=O)/C(=C(/O)c2ccc(F)cc2)C1c1ccncc1 (stereo unspecified) | -7.83%
97 | CCC(=O)Nc1nc2ccccc2n1CCN(C)C | 4.62%
98 | COc1ccc2c(c1)[nH]c1c(=O)n(CCN(C)C)cnc12 | 4.43%
99 | COc1cccc2c1C(=O)c1c(O)c3c(c(O)c1C2=O)C[C@@](O)(C(=O)CO)C[C@@H]3O[C@H]1C[C@H](N)[C@H](O)[C@H](C)O1 | 82.1% (active)
100 | Clc1ccc(-c2nnc3sc(Cc4cccs4)nn23)c(Cl)c1 | 52.8% (active)
101 | CNCCCC1c2ccccc2C=Cc2ccccc21 | 60% (active)
